These results are taken from PubChem BioAssay (EPA / NIEHS).

The nature of assay [1]: ATG_XTT_Cytotoxicity: Cytotoxicity Assessment in the Attagene TRANS-FACTORIAL HepG2 Assay (AID 2283584; active = hit-call score of the fitted dose curve at least 0.9, where 1 is the maximum;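 as to AC50: cells exposed to compound for 24 h before reading; active means loss of viability signal versus DMSO baseline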). The method, boiled down: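 Cells: human HepG2, transiently transfected with MRTU reporter constructs. Exposure 24 h. Readout: XTT, cell number. Baseline/neg ctrl DMSO; loss-of-signal scored.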
Read-out in assay [2]: Nuclear factor erythroid 2-related factor 2 (Homo sapiens) (UniProt Q16236)
Kind of assay: LTEA_HepaRG_NFE2L2: Life Technologies and Expression Analysis (LTEA) Assay for Nuclear factor erythroid 2-related factor 2 (NFE2L2) Transcription Factor using HepaRG (AID 2283527). The settings on record: mRNA level, 48 h; actives raise or lower the signal. The method, boiled down:
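HepaRG, 48 h dosing, 8-pt half-log series from 100 uM in 0.5% DMSO, duplicates. Read-out: NFE2L2 mRNA by qRT-PCR (ACTB/GAPDH/POLR2A normalization). Bidirectional curve fit vs DMSO baseline.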

Read-out in assay [3]: succinate dehydrogenase complex iron sulfur subunit B (SDHB), SDHB (gene 6390)
Kind of assay: LTEA_HepaRG_SDHB: Life Technologies and Expression Analysis (LTEA) Assay for succinate dehydrogenase complex iron sulfur subunit B (SDHB) using HepaRG (AID 2283528). The settings on record: mRNA level, 48 h; actives raise or lower the signal. The method, boiled down: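 SDHB transcript level read by TaqMan qRT-PCR, housekeeping-normalised (ACTB, GAPDH, POLR2A), after 48 h chemical treatment of plated HepaRG cells; eight concentrations top 100 uM, half-log steps, 0.5% DMSO, duplicates; fitted both directions against DMSO.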

Read-out in assay [4]: Signal transducer and activator of transcription 3 (Homo sapiens) (UniProt P40763)
The assay can be described thus: LTEA_HepaRG_STAT3: Life Technologies and Expression Analysis (LTEA) Assay for Signal transducer and activator of transcription (STAT3) using HepaRG (AID 2283529). The note with it: mRNA level, 48 h; actives raise or lower the signal. An outline of the steps:
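HepaRG, 48 h exposure, 8-pt half-log series (top 100 uM), 0.5% DMSO vehicle, duplicates. Readout: STAT3 transcript by Fluidigm qRT-PCR, housekeeping-normalized; bidirectional fit vs DMSO baseline.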

Read-out in assay [5]: solute carrier (SLCO1B1), SLCO1B1 (gene 10599)
Kind of assay: LTEA_HepaRG_SLCO1B1: Life Technologies and Expression Analysis (LTEA) Assay for solute carrier (SLCO1B1) using HepaRG (AID 2283530). The note with it: mRNA level, 48 h; actives raise or lower the signal. The method, boiled down:
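HepaRG, serum-free induction medium, 48 h dosing, 8-pt half-log from 100 uM, 0.5% DMSO vehicle, duplicates. Readout: SLCO1B1 mRNA, qRT-PCR, ACTB/GAPDH/POLR2A normalization; up or down fit vs DMSO.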

Read-out in assay [6]: sulfotransferase 2A1 (SULT2A1), SULT2A1 (gene 6822)
Kind of assay: LTEA_HepaRG_SULT2A1: Life Technologies and Expression Analysis (LTEA) Assay for sulfotransferase 2A1 (SULT2A1) using HepaRG (AID 2283531). The note with it: mRNA level, 48 h; actives raise or lower the signal. An outline of the steps:
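Transcript levels of SULT2A1, quantified by qRT-PCR and normalized to three housekeeping genes, serve as the readout. Human HepaRG cultures receive test chemicals for 48 h at up to 100 uM in half-log steps, with 0.5% DMSO vehicle.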

Read-out in assay [7]: Transforming Growth Factor (TGFA), TGFA (gene 7039)
The assay can be described thus: LTEA_HepaRG_TGFA: Life Technologies and Expression Analysis (LTEA) Assay for Transforming Growth Factor (TGFA) using HepaRG (AID 2283532). The settings on record: mRNA level, 48 h; actives raise or lower the signal. The method, boiled down: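 qRT-PCR read-out of TGFA transcript, normalized to three housekeeping genes, fitted bidirectionally against 0.5% DMSO baseline. Human HepaRG cultures received chemicals for 48 h at eight half-log concentrations, top 100 uM.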

Read-out in assay [8]: Transforming Growth Factor (TGFB1), TGFB1 (gene 7040)
The assay can be described thus: LTEA_HepaRG_TGFB1: Life Technologies and Expression Analysis (LTEA) Assay for Transforming Growth Factor (TGFB1) Transporter using HepaRG (AID 2283533). The note with it: mRNA level, 48 h; actives raise or lower the signal. An outline of the steps: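 HepaRG, 48 h post-plating, switched to serum-free induction medium; chemicals 100 uM top, half-log, 8 pts, 0.5% DMSO, dup; 48 h exposure; RNA → Fluidigm TaqMan qRT-PCR; norm ACTB/GAPDH/POLR2A; bidirectional fit vs DMSO.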

Read-out in a further assay: TIMP1, TIMP1 (gene 7076)
Kind of assay: LTEA_HepaRG_TIMP1: Life Technologies and Expression Analysis (LTEA) Assay for TIMP1 using HepaRG (AID 2283534). The settings on record: mRNA level, 48 h; actives raise or lower the signal. An outline of the steps:
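Readout is TIMP1 mRNA level measured by qRT-PCR and normalized to three housekeeping genes. Human HepaRG cells were treated for 48 h in duplicate at eight concentrations up to 100 uM (0.5% DMSO); gain or loss fitted against DMSO.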

Read-out in assay [9]: UDP glucuronosyltransferase (UGT1A6), UGT1A6 (gene 54578)
The assay can be described thus: LTEA_HepaRG_UGT1A6: Life Technologies and Expression Analysis (LTEA) Assay for UDP glucuronosyltransferase (UGT1A6) using HepaRG (AID 2283539). The settings on record: mRNA level, 48 h; actives raise or lower the signal. An outline of the steps:
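HepaRG, 48 h post-plating switch to serum-free induction medium; chemical 48 h, 100 uM top, half-log x8, duplicate, 0.5% DMSO. Phenobarbital 1mM induction control. UGT1A6 mRNA by TaqMan qRT-PCR; gain/loss fit vs DMSO.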

Read-out in assay [10]: X-box binding protein 1 (XBP1), XBP1 (gene 7494)
Kind of assay: LTEA_HepaRG_XBP1: Life Technologies and Expression Analysis (LTEA) Assay for X-box binding protein 1 (XBP1) using HepaRG (AID 2283540). The settings on record: mRNA level, 48 h; actives raise or lower the signal. The method, boiled down:
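Transcript levels of XBP1, measured by qRT-PCR and normalised to three housekeeping genes, were fitted bidirectionally relative to 0.5% DMSO controls. Human HepaRG cells received eight-point half-log dilutions from 100 uM for 48 h.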

The nature of assay [11]: LTEA_HepaRG_LDH_cytotoxicity: Cytotoxicity Assessment in the Life Technologies and Expression Analysis (LTEA) Assay (AID 2283563; active = hit-call score of the fitted dose curve at least 0.9, where 1 is the maximum). The method, boiled down: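 Cells were thawed and plated for 48 h. Medium was then replaced with serum-free induction medium. Chemicals (8 half-log points, maximum 100 uM, 0.5% DMSO) were added in duplicate for 48 h, after which spent medium was assayed for LDH.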

Read-out in assay [12]: Cellular tumor antigen p53 (Homo sapiens) (UniProt P04637)
The assay can be described thus: LTEA_HepaRG_TP53: Life Technologies and Expression Analysis (LTEA) Assay for Tumor Protein P53 (TP53) using HepaRG (AID 2283537). The settings on record: mRNA level, 48 h; actives raise or lower the signal. The method, boiled down:
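TP53 transcript measured by qRT-PCR, normalized to three housekeeping genes, after 48 h treatment of human HepaRG cultures with chemicals from 100 uM downward in half-log steps (0.5% DMSO vehicle, serum-free induction medium). Up- or down-regulation fitted against DMSO.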

Assay [13] in a line: TOX21_p53_BLA_p3_viability: Viability Assessment in the Tox21 HCT-116 p53 Agonism Beta-lactamase Assay, Phase 3 (AID 2283593; active = hit-call score of the fitted dose curve at least 0.9, where 1 is the maximum;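 also: cells exposed to compound for 16 h before reading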). An outline of the steps: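 HCT116 cells, 4000/well, dosed 5 h after plating by pin transfer (217-fold dilution from DMSO stock) and incubated 16 h at 37C, 5% CO2. Viability read as ATP luminescence with CellTiter-Glo after 30 min at room temperature.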

The target of assay [14] is Cellular tumor antigen p53 (Homo sapiens) (UniProt P04637). The assay can be described thus: TOX21_p53_BLA_p3_ratio: Tox21 HCT-116 p53 Agonism Beta-lactamase Assay, Ratio, Phase 3 (AID 2283596; active = hit-call score of the fitted dose curve at least 0.9, where 1 is the maximum). The method, boiled down: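 Cells were seeded at 4000/well, rested 5 h at 37C, then dosed with DMSO compound solutions (217-fold dilution) for 16 h. CCF4-AM substrate was loaded for 2 h at room temperature, and the 460/530 nm emission ratio was fitted for gain of signal versus DMSO.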

Assay [15] in a line: TOX21_p53_BLA_p4_viability: Viability Assessment in the Tox21 HCT-116 p53 Agonism Beta-lactamase Assay, Phase 4 (AID 2283597; active = hit-call score of the fitted dose curve at least 0.9, where 1 is the maximum;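 also: hits lower the luminescence signal meaning cytotoxicity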). An outline of the steps: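 Readout: ATP luminescence (CellTiter-Glo), measured 30 min after reagent addition at RT. The reagent followed a 2 h CCF4-AM incubation, and the cells had been exposed to compound for 16 h at 37C.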
Assay [16] addresses Cellular tumor antigen p53 (Homo sapiens) (UniProt P04637). The assay can be described thus: TOX21_p53_BLA_p5_ratio: Tox21 HCT-116 p53 Agonism Beta-lactamase Assay, Ratio, Phase 5 (AID 2283599; active = hit-call score of the fitted dose curve at least 0.9, where 1 is the maximum). An outline of the steps: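 HCT-116 p53-bla cells (4000/well) plated 5 h, dosed with compound (217-fold DMSO dilution) for 16 h at 37 C; CCF4-AM substrate 2 h at room temperature. Activity is the 460/530 nm emission ratio (405 nm excitation), fitted in gain-of-signal direction versus DMSO.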

A short description of assay [17]: TOX21_p53_BLA_p5_viability: Viability Assessment in the Tox21 HCT-116 p53 Agonism Beta-lactamase Assay, Phase 5 (AID 2283600; active = hit-call score of the fitted dose curve at least 0.9, where 1 is the maximum). The method, boiled down: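 Workflow: seed 4000 cells per well, wait 5 h, add compounds (DMSO, 217-fold dilution), incubate 16 h, load CCF4-AM 2 h, add CellTiter-Glo, read luminescence after 30 min.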
The target in assay [18] is Cellular tumor antigen p53 (Homo sapiens) (UniProt P04637). Kind of assay: TOX21_p53_BLA_p2_ratio: Tox21 HCT-116 p53 Agonism Beta-lactamase Assay, Ratio, Phase 2 (AID 2283592; active = hit-call score of the fitted dose curve at least 0.9, where 1 is the maximum). The method, boiled down: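 Plated HCT116 p53-bla cells (4000/well) received compound after 5 h, then 16 h at 37C/5% CO2. CCF4-AM added, 2 h RT. Ratio of 460 to 530 nm emission taken as the p53 reporter signal.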

The AC50 is the concentration at which the activity in the assay is half-maximal.

Inconclusive results are not listed. Calls of active or inactive are those of the source. The calls were made as follows, unless noted: active = hit-call score of the fitted dose curve at least 0.9, where 1 is the maximum; inactive = score below 0.9.

Chain of Signal transducer and activator of transcription 3 (Homo sapiens) (P40763 whole entry, looked up): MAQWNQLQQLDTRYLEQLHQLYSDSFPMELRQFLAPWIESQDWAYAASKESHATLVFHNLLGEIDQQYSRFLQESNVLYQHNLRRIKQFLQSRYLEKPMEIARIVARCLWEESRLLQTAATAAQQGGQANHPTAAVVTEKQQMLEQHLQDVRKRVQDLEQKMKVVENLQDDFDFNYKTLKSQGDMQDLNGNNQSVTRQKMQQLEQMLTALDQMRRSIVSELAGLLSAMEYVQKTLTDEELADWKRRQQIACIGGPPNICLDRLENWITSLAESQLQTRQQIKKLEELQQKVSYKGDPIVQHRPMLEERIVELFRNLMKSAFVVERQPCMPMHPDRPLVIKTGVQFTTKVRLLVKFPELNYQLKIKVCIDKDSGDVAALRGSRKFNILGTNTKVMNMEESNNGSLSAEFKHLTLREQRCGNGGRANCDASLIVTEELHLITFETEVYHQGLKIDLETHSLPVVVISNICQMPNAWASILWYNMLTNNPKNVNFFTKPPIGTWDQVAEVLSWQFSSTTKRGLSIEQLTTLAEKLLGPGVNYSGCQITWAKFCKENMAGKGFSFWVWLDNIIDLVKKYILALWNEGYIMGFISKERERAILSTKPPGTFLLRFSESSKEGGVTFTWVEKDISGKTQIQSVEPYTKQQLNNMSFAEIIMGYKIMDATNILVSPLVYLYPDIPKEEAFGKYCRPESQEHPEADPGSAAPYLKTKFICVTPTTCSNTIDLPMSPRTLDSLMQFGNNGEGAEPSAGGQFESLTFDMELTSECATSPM
Chain of Nuclear factor erythroid 2-related factor 2 (Homo sapiens) (Q16236 whole entry, looked up): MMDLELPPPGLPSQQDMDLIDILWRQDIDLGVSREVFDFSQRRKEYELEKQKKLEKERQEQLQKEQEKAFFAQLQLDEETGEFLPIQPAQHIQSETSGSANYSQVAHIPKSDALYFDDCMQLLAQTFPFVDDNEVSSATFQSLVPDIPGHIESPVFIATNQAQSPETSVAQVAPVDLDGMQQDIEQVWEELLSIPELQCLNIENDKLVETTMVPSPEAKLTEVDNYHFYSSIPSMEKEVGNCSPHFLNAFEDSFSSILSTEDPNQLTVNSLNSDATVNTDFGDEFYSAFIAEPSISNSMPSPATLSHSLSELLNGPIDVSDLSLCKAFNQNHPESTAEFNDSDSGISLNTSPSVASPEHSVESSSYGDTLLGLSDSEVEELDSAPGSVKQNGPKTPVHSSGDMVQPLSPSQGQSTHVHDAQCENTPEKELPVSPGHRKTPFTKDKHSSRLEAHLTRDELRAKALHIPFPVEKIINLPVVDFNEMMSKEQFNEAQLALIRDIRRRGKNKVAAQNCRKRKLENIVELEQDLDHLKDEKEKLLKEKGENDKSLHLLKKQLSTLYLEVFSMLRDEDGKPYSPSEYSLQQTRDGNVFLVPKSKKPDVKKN
Chain of Cellular tumor antigen p53 (Homo sapiens) (P04637 whole entry, looked up): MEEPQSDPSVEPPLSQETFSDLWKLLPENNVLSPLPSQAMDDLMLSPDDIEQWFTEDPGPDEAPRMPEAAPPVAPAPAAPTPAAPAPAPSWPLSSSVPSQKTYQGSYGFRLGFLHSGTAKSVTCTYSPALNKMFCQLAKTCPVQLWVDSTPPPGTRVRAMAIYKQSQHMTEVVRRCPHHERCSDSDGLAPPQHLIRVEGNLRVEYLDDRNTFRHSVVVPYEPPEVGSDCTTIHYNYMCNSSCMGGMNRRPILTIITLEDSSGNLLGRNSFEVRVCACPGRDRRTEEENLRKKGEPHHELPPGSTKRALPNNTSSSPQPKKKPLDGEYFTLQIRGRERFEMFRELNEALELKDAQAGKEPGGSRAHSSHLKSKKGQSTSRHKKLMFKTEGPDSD

With `COC(O)c1ccccc1` (stereo not given), the call in [1] was inactive.

Turning to `Cn1sccc1=O`, the result in assay [1] was inactive.

As to `O=C1NS(=O)(=O)c2ccccc21`, the result in [2], in assay [3], in [4], in assay [5], in assay [6] and in [7] was inactive. Also, the outcome in assay [8] is “inactive”; with TIMP1, TIMP1 (gene 7076) it was “inactive”; in assay [9], “inactive”; in [10], “inactive”; in assay [11], “inactive”; in assay [1], “inactive”.

`CS(=O)(=O)c1ccc([C@@H](CC2CCCC2)C(=O)Nc2cnccn2)cc1Cl`: the outcome in assay [3] is “inactive”; in assay [4], “inactive”; in assay [7], “inactive”; with TIMP1, TIMP1 (gene 7076), “inactive”; in [10] it was “inactive”. The AC50 in [5] was 84 µM (active); in assay [6] it was 94.3 µM (active); in assay [8], 74.1 µM (active); in assay [12] it was 61.3 µM (active); in assay [9], 89.2 µM (active).

As to `CCCCC(CC)C(=O)O` (stereo not given), the result in [2], in assay [3], in assay [4], in assay [5], in assay [6] and in [7] was inactive. For the same compound, the outcome in assay [8] was “inactive”; in the assay with TIMP1, TIMP1 (gene 7076), “inactive”; in [9], “inactive”; in assay [10], “inactive”; in assay [11] it was “inactive”; in assay [1], “inactive”.

For the compound `C=COC(=O)C(C)(C)CCCCCC`, the compound was called inactive in [1].

With `OCC(CO)(CBr)CBr`, the compound was called inactive in assay [2], in [3], in assay [4], in assay [5], in [6] and in assay [7]. Besides, the outcome in [8] is “inactive”; in the assay with TIMP1, TIMP1 (gene 7076) it was “inactive”; in assay [9] it was “inactive”; in assay [10], “inactive”; in assay [11], “inactive”.

`C=C(c1ccc(C(=O)O)cc1)c1cc2c(cc1C)C(C)(C)CCC2(C)C`: the AC50 in [1] is 25.3 µM (active).

As for `C=CC(=O)OCC(CO)(COCC(COC(=O)C=C)(COC(=O)C=C)COC(=O)C=C)COC(=O)C=C`, the half-maximal activity concentration (AC50) was 3.91 µM (active) in [13], 3.32 µM (active) in assay [15], 82.5 µM (active) in assay [16] and 2.74 µM (active) in [17]. In [14], the outcome was inactive.

Consider `Oc1c(Cl)ccc(Cl)c1Cl`, for which the compound was classed as inactive in assay [13], in assay [14], in [15], in assay [16] and in assay [17].

Take `C[C@]12CC[C@@H]3c4ccc(O)cc4CC[C@H]3[C@@H]1CC[C@@H]2OC(=O)CCC1CCCC1`: the compound was classed as inactive in [1], in assay [18], in [14], in assay [15], in assay [16] and in assay [17].
